In PubChem BioAssay AID588651 (The Scripps Research Institute Molecular Screening Center, 2011):
Calls of active or inactive are those of the source. Rule as the data show it: active = inhibition above about 65%; inactive = the rest.

Tested on: Antitargets
Test: Fam108b inhibitors and proteome off-target selectivity – biochemical, gel-based ABPP, recombinant soluble Fam108b, HTS hits, complex proteome, late-stage follow-up (AID 588651);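 also: Fam108b spiked into mouse brain membrane proteome; tested at 20 µM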
Conditions: FP-rhodamine labeling in proteome

Row | Structure (SMILES) | outcome
1 | O=C(O)C1Nc2ccc(Br)cc2C2C=CCC12 (configuration not stated) | inactive
2 | COc1ccc(/C=C2\SC(=S)N(CC(=O)OCC(=O)Nc3cc(Cl)cc(Cl)c3)C2=O)cc1 | inactive
3 | Cc1ccc(-n2c(O)c(/C=N/Nc3ccc(S(=O)(=O)N4CCOCC4)cc3[N+](=O)[O-])c3ccccc3c2=O)c(C)c1 | inactive
4 | O=[N+]([O-])c1ccc(NN=Cc2c[nH]c3ccccc23)c(S(=O)(=O)Nc2ccc(Cl)cc2)c1 | inactive
5 | Cn1c2ccccc2c2cc(C=NNC(=O)c3cc(O)ccc3O)ccc21 | inactive
6 | O=C(Nc1ccc(-c2csc(Nc3ccccc3)n2)cc1)c1cc([N+](=O)[O-])cc(C(F)(F)F)c1 | inactive
7 | Cc1cc(Nc2ccc(Cl)cc2)nc(NCc2ccccc2)n1 | inactive
8 | COc1ccc(C=NNC(=O)c2ccc(O)cc2)cc1CN1CCCc2ccccc21 | inactive
9 | O=C(Nc1cccc(C(F)(F)F)c1)Nc1ccc(N2CCCC2)c(S(=O)(=O)Nc2ccccc2Cl)c1 | active
10 | Clc1ccccc1C(c1ccccc1)(c1ccccc1)n1ccnc1 | inactive
11 | O=C(NN=Cc1ccc(O)cc1)c1cccc(NN=Cc2ccc(O)cc2)c1 | active
12 | O=C1c2ccccc2-c2onc3ccc(NCCCn4ccnc4)c1c23 | inactive
13 | CC(C)(C)c1nc2scc(-c3cccs3)c2c(=O)o1 | inactive
14 | Cc1ccc(S(=O)(=O)Nc2ccccc2C(=O)Nc2nc(-c3ccc(F)cc3)cs2)cc1 | inactive
15 | Oc1ccc(C=NNc2ccnc3cc(Cl)ccc23)c(O)c1O | active
16 | Cc1[nH]c2ccccc2c1C=NNC(=O)c1cccc(S(=O)(=O)Nc2cccc(C(F)(F)F)c2)c1 | inactive
17 | Cc1cccc(N=Cc2nc(-c3ccccc3Br)oc2O)n1 | inactive
